Pf apPOL inh: Pf-apPOL inhibitors, biochemical, fluorescence. Plasmodium falciparum apicoplast DNA polymerase (apPOL). Recombinant Pf-apPOL, molecular beacon fluorescence, 1.5 h. inhibition, % at 10 µM. actives 0.25% (n = 210,000)
mHTT-CaM PPI inh: mutant huntingtin-calmodulin interaction inhibitors – biochemical, AlphaScreen, primary screen; P42858; actives 3.6% (n = 190,000); AID 1671202, 2021; inhibition, % at 15 µM; AlphaScreen His-mHTT/GST-CaM binding, luminescence;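 further: 0% = both proteins with DMSO and 100% = one protein alone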
* marks the source's active call; other numbers are inactive results; . = no result given; ! = not active in a repeat. An excerpt weighted towards active compounds, which were near 3.5% of everything screened. No stated cut-off is given here; in the data, active means inhibition above about 50%; inactive means the rest.

SMILES	Pf apPOL inh	mHTT-CaM PPI inh
CC(C)(C)NC(=O)C(=O)NCCc1cccs1	0.7	-7.2
Cc1ccccc1C(=O)N1CCc2c(c(C(=O)NCc3ccccc3)nn2C)C1	-16.4	11.5
Nc1c(C(=O)O)cc(Br)c2c1C(=O)c1ccccc1C2=O	-8.1	51.8*
O=C(O)CCCC(=O)N1N=C(c2ccc(Br)cc2)CC1c1ccco1 (stereo unspecified)	-2.5	22.0
CCc1cc(C2CCCN2C(=O)c2cc(-c3ccco3)on2)on1 (stereo unspecified)	1.8	-8.1
O=C(O)C1Nc2c(O)ccc(Br)c2C2C=CCC12 (stereo unspecified)	-1.8	100.3*
COc1ccc(CN2CCc3nc(N4CCCC4)ncc3C2)c(OC)c1	0.9	98.9*
O=c1cc(C(F)(F)F)oc2ccc(Cl)c([N+](=O)[O-])c12	-0.5	0.0
Cn1cc2c3c(cccc31)CN(C(=O)c1ccc(Cl)cc1)CC2	-3.5	54.3*
Cc1c2n(c3ccccc13)CC(=Cc1ccc(C(F)(F)F)cc1)C2=O	1.2	.
Cn1cc2c3c(cccc31)CN(C(=O)c1cc(F)cc(F)c1)CC2	-1.0	29.6
CC(CN1CCC(C(=O)N2CCCC2)CC1)c1ccccc1 (stereo unspecified)	-6.8	3.2
Cc1ccc(-n2cc(-c3ccc4c(c3)OCO4)[nH]c2=O)cc1	1.0	70.0*
c1ccc2c(c1)CCN(c1ncnc3scc(-c4ccc5ccccc5c4)c13)C2	-3.7	.
CC1C(=O)N(c2cccc(Br)c2)CCN1C(=O)C1CCC1 (stereo unspecified)	-1.0	-5.8
Cc1noc(NS(=O)(=O)c2ccc(NC(=O)COc3ccccc3[N+](=O)[O-])cc2)c1C	0.3	0.0
CCC(=O)N1CCN(c2nc(C)nc(C)c2Cc2ccc(Cl)cc2Cl)CC1	4.2	51.9*
Cc1ccc(C)c(-c2csc(Nc3ncccn3)n2)c1	-7.1	2.0
Cc1onc(-c2ccccc2Cl)c1C(=O)Nc1ccc(Cl)c(Cl)c1	-7.1	80.3*
Clc1ccc(OC2=C(c3ccccc3)N3CCN=C3S2)cc1	-0.4	60.0*
Fc1ccc(C2CC(c3ccc(I)cc3)Nc3ncnn32)cc1 (stereo unspecified)	-4.0	31.0
COc1cc(OC)c(OC)cc1/C=C1N=C(/C=C/c2cccc(Cl)c2Cl)OC/1=O	5.1	1.0
C[C@H]1[C@@H](c2ccccc2)Oc2c(Cl)cccc2S(=O)(=O)N1Cc1cccc(F)c1	-5.5	17.8
COc1ccc(C2=NN3C(C2)c2cccc(OC)c2OC3(C)C)cc1 (stereo unspecified)	-17.5	51.0*
CC(=O)Nc1cc(C(=O)NC2CCCC(C)C2C)ccc1S(=O)(=O)c1ccc(Cl)cc1 (stereo unspecified)	71.4*	5.0
SMILES	Pf apPOL inh	mHTT-CaM PPI inh
CC(C)NC(=O)N1CCc2c(c(-c3nc(-c4cccc(F)c4)no3)nn2C)C1	-3.5	22.2
Cc1ccccc1N1CCN(C(=O)c2sc(Nc3ccc(F)cn3)nc2C)CC1	-4.3	100.1*
Nc1c(Oc2ccccc2)c(Oc2ccccc2)c(N)c2c1C(=O)c1ccccc1C2=O	-2.7	97.0*
O=C(Nc1cccc(Cl)c1)c1ccc(F)c(S(=O)(=O)NC2CC2)c1	-3.7	-1.0
Cc1ccc(-c2cc([C@H]3[C@@H]4C=CCC[C@@]4(C)C(=O)N3Cc3ccccc3)ccc2F)cc1	-0.7	17.5
CCN(CC)c1ccc(C=C2SC(=O)NC2=O)cc1	2.6	-6.1
O=[N+]([O-])c1cccc(Nc2nc(-c3ccncc3)cs2)c1	-0.3	1.5
CCC(=O)Nc1nc2ccccc2n1CC	-14.7	-2.1
CCOc1cc(C(=O)Nc2cc(OC)ccc2OC)cc(OCC)c1OCC	-5.2	10.8
O=C1CCC(=O)N1c1ccccc1N1CCOCC1	-2.0	.
COc1ccccc1C(=O)N1CCc2c(c(C(=O)NCc3ccc(Cl)cc3)nn2C)C1	4.1	80.0*
O=C1C(Br)=CC(=NS(=O)(=O)c2ccccc2)C=C1Br	-1.5	100.0*
Cc1ccc(CNC(=O)c2oc3ccc(S(=O)(=O)N4CCCCC4)cc3c2C)cc1	-6.3	-10.0
COc1cc(/C=C2/SC(c3ccc(C)cc3)=NC2=O)cc(OC)c1OC	0.4	-3.0
Cc1ccc(C(=O)N2CCc3c(nc4cc(-c5ccccc5Cl)[nH]n4c3=O)C2)cn1	1.7	24.6
O=c1[nH]c2ccccc2nc1CN1CCN(c2cccc(Cl)c2)CC1	1.2	-9.2
CC(=O)Oc1cc(C(=O)N(c2ccc(C)cc2)C2C=CS(=O)(=O)C2)cc(OC(C)=O)c1OC(C)=O (stereo unspecified)	90.1*	96.1*
N#CC1=C(N)C(C#N)(C#N)C(c2cccc([N+](=O)[O-])c2)C2CCCC=C12 (stereo unspecified)	6.9	53.0*
O=C(Cn1nc(-c2cccs2)ccc1=O)NCc1ccco1	5.0	-5.5
Cc1c(Cl)cccc1S(=O)(=O)N1CCC(c2noc(-c3ccc(F)cc3)n2)CC1	-2.6	-2.7
CC1(C)CCCC2(C)C1CCC1(C)OCCC12 (stereo unspecified)	-10.8	.
CC(C)c1noc(-c2cccnc2N2CCCN(C(=O)c3ccc4c(c3)OCO4)CC2)n1	-4.3	5.9
Nc1ccc(Nc2ccc([N+](=O)[O-])cc2S(=O)(=O)O)cc1	-3.2	51.5*
N#CC1=C(N)C(C#N)(C#N)C(c2ccc(Cl)c(Cl)c2)C2CCCC=C12 (stereo unspecified)	6.1	100.0*
COc1cc(OC)cc(C2=N/C(=C\c3ccc(C)cc3)C(=O)O2)c1	1.7	9.0
SMILES	Pf apPOL inh	mHTT-CaM PPI inh
O=C(O)/C=C/C(=O)Nc1cccc(Br)c1	4.5	1.0
COc1cccc(CNC(=O)C2CCN(c3cncnc3N(C)C)CC2)c1OC	0.8	8.9
COCCN=C1Nc2ccccc2NC12CCCN(C(=O)CCc1c[nH]c3ccccc13)C2 (stereo unspecified)	-2.9	70.8*
O=C(OC1Cc2c(O)cc(O)cc2OC1c1cc(O)c(O)c(O)c1)c1cc(O)c(O)c(O)c1 (stereo unspecified)	53.7*	.
COc1ccc(OC)c(Nc2nc(C)nc3sc(C)cc23)c1	-13.5	52.0*
O=C(CC1c2ccccc2C=C(c2ccsc2)N1c1ccc(-c2cccnc2)cc1)C1CC1 (stereo unspecified)	-5.5	84.1*
CC(=O)N(CCN1CCOCC1)c1nc2c(C)cc(Cl)cc2s1	-0.7	9.9
O=C1C[C@H]2C=CCc3cccc(c32)CN1Cc1ccc(Cl)cc1	-1.9	29.6
O=[N+]([O-])C(=C1SCCCS1)C(=C(Cl)Cl)N1CCOCC1	-9.5	32.0
COc1ccc(CNC(=O)c2cc3c(n2C)CCN(Cc2cccc(F)c2)C3)cc1	-3.7	28.1
Cn1ccnc1SCc1cc(=O)c(OC(=O)C2(c3ccc(Cl)cc3)CCCC2)co1	0.7	88.5*
Cc1ccc(Nc2nc(-c3ccccc3)cs2)cc1C	-7.5	72.9*
CCCSc1nnc2c(n1)OC(c1cc3c(cc1[N+](=O)[O-])OCO3)Nc1ccccc1-2 (stereo unspecified)	4.2	-6.0
COc1ccc(-c2nn(-c3ccccc3)cc2C(=O)Nc2ccc(F)cc2)cc1OC	35.0	18.0
COC(=O)c1ccc(C(=O)N2CC3(COC(C)(C)OC3)C2)cc1	-0.3	-2.7

Source: PubChem (University of Kansas High Throughput Screening Laboratory)
